The record followed here is ChEMBL document CHEMBL1961873, “Compounds: GSK PKIS; Assays: Nanosyn kinase panel” (2012).

Each structure is given as a SMILES string.

Experiment [1] has as its target Sphingosine kinase 1 (Homo sapiens) (UniProt Q9NYA1). The following applies: at 1 µM.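 Note: mean SPHK1 inhibition value reported from the GSK PKIS kinase panel screen.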
The target of experiment [2] is T1, Sphingosine kinase 2 (Homo sapiens) (UniProt Q9NRA0).
T1 sequence (whole entry): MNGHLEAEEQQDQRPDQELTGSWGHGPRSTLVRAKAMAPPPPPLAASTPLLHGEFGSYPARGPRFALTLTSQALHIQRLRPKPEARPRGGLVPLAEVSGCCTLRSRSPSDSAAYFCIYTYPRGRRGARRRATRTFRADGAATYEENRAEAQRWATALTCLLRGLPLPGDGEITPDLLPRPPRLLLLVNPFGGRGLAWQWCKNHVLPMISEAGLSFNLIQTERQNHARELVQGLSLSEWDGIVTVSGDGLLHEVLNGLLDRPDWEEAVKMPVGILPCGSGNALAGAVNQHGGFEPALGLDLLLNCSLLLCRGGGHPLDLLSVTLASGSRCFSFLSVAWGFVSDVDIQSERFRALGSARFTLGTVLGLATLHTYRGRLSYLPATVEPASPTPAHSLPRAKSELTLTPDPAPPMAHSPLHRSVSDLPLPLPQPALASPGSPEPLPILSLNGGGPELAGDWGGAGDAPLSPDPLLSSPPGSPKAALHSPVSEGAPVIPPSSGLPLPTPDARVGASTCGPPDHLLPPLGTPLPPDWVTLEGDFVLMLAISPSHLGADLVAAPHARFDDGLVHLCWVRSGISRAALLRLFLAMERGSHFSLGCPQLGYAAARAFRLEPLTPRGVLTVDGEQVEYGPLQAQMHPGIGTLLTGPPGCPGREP
The following applies: at 0.1 µM.

For experiment [3], the target named is T1, Sphingosine kinase 2 (Homo sapiens). Conditions: at 1 µM.
The target of experiment [4] is Casein kinase II subunit alpha (Homo sapiens) (UniProt P68400). Conditions: at 0.1 µM.
Experiment [5] shares this target. The following applies: at 1 µM.
For experiment [6], the target named is T2, Inhibitor of nuclear factor kappa-B kinase subunit alpha (Homo sapiens) (UniProt O15111).
T2 sequence (whole entry): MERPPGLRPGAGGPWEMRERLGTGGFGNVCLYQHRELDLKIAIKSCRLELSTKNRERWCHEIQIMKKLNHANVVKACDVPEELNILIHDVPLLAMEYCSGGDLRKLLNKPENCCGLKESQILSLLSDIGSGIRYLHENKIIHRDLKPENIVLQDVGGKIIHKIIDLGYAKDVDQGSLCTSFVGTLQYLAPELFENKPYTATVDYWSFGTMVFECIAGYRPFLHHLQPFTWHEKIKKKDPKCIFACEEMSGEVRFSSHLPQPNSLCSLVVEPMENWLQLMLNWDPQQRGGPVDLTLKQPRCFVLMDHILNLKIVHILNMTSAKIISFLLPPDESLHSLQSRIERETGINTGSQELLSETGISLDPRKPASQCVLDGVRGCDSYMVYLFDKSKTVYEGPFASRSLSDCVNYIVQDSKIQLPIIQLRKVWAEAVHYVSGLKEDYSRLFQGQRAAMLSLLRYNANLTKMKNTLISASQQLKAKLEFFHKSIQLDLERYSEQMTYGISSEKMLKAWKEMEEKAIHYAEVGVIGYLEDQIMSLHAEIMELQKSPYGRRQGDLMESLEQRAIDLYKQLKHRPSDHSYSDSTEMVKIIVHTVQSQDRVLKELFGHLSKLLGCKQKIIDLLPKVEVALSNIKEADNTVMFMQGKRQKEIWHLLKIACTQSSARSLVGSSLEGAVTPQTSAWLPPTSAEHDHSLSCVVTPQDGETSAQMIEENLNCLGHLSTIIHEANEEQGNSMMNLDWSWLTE
The following applies: at 0.1 µM.

Experiment [7] addresses T2, Inhibitor of nuclear factor kappa-B kinase subunit alpha (Homo sapiens). The following applies: at 1 µM.
In experiment [8] the target is T3, Inhibitor of nuclear factor kappa-B kinase subunit beta (Homo sapiens) (UniProt O14920).
T3 sequence (whole entry): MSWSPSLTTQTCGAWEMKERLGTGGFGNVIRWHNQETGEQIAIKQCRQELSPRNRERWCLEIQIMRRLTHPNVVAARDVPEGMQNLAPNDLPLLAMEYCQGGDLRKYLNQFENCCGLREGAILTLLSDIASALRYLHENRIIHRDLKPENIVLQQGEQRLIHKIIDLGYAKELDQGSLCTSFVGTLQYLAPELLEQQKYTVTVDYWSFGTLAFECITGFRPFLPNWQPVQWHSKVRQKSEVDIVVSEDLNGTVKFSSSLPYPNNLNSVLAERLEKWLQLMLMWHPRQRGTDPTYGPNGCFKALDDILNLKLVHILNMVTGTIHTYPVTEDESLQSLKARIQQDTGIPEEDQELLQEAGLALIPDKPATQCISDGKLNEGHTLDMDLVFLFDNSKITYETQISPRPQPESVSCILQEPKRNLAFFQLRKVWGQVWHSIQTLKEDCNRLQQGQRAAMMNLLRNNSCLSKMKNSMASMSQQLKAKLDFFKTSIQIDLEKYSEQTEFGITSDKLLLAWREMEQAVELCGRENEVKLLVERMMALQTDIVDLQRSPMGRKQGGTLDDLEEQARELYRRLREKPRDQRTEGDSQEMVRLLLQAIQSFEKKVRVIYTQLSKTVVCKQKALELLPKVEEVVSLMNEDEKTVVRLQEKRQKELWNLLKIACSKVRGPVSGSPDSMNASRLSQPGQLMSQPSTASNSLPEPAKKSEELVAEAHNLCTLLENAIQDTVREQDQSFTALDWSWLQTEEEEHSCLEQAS
Conditions: at 0.1 µM.

Experiment [9] concerns the target T3, Inhibitor of nuclear factor kappa-B kinase subunit beta (Homo sapiens). Conditions: at 1 µM.
The target of experiment [10] is T4, Inhibitor of nuclear factor kappa-B kinase subunit epsilon (Homo sapiens) (UniProt Q14164).
T4 sequence (whole entry): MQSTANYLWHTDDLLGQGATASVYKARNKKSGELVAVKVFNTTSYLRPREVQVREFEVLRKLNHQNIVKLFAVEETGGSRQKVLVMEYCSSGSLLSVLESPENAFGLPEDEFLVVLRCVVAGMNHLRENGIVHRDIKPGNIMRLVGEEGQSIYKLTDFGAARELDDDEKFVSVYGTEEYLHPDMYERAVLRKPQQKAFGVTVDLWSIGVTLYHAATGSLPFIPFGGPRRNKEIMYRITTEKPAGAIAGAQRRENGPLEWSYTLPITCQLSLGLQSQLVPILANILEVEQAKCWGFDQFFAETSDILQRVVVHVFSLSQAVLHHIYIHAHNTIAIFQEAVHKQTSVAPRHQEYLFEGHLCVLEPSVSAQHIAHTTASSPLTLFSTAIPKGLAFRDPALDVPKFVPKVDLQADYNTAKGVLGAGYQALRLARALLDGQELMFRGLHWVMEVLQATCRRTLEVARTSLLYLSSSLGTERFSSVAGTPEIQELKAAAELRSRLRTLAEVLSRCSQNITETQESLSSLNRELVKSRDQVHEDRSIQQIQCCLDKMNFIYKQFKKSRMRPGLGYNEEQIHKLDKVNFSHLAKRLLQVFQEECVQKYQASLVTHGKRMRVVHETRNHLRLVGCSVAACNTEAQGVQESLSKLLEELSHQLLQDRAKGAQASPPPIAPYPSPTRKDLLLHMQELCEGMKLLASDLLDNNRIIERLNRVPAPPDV
Conditions: at 0.1 µM.

The target of experiment [11] is T4, Inhibitor of nuclear factor kappa-B kinase subunit epsilon (Homo sapiens). The following applies: at 1 µM.
Experiment [12] concerns the target T5, Serine/threonine-protein kinase Nek1 (Homo sapiens) (UniProt Q96PY6).
T5 sequence (whole entry): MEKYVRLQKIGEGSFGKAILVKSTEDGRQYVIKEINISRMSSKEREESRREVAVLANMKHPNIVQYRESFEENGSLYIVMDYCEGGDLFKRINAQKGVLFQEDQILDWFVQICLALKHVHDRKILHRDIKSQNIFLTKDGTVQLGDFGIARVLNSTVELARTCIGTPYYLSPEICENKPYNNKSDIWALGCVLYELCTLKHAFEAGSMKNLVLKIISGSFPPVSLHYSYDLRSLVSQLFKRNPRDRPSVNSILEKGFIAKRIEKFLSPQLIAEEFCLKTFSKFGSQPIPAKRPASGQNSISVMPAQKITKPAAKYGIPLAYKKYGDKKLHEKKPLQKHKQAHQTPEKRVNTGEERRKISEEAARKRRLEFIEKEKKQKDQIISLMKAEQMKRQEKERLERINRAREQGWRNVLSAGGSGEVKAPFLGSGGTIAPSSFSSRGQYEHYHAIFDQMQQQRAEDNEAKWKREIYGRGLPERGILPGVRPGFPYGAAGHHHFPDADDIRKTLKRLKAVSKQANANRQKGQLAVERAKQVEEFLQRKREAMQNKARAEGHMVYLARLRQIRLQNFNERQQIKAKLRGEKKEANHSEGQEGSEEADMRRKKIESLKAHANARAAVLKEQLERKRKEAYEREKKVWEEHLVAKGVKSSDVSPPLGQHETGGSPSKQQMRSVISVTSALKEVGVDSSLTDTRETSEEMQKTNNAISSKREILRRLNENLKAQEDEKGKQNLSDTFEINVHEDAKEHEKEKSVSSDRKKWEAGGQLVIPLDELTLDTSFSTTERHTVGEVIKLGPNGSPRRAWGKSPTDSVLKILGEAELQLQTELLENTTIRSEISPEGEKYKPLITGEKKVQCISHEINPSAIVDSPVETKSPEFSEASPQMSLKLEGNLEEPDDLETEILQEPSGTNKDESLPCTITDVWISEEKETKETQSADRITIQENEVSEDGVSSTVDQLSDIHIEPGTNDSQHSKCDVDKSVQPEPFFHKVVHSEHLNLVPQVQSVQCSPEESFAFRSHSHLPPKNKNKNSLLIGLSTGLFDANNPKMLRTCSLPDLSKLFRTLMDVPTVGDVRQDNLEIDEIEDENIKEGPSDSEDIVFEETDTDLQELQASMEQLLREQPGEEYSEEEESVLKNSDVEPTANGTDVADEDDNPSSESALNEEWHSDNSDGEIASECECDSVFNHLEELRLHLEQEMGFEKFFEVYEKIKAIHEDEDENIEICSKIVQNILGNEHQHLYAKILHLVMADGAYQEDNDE
The following applies: at 0.1 µM.

In experiment [13] the target is T5, Serine/threonine-protein kinase Nek1 (Homo sapiens). Conditions: at 1 µM.
The target in experiment [14] is T6, Serine/threonine-protein kinase Nek2 (Homo sapiens) (UniProt P51955).
T6 sequence (whole entry): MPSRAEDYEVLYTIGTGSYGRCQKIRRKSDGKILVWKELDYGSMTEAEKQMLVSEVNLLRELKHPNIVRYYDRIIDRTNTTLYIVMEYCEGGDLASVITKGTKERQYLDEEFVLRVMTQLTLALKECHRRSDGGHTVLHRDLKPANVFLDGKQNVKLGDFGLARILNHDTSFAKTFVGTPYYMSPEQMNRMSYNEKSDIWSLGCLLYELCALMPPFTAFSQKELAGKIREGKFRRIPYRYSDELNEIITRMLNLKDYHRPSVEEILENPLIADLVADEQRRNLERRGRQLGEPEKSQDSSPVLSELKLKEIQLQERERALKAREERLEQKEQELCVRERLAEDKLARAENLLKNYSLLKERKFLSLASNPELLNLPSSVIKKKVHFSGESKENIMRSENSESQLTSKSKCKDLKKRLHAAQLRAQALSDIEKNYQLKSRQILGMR
The following applies: at 0.1 µM.

Experiment [15] addresses T6, Serine/threonine-protein kinase Nek2 (Homo sapiens). Conditions: at 1 µM.
Experiment [16] has as its target Serine/threonine-protein kinase Nek6 (Homo sapiens) (UniProt Q9HC98). Conditions: at 0.1 µM.
Experiment [17] has the same target. The following applies: at 1 µM.
Experiment [18] addresses Serine/threonine-protein kinase Nek7 (Homo sapiens) (UniProt Q8TDX7). Conditions: at 0.1 µM.
Experiment [19] has the same target. Conditions: at 1 µM.
The target of experiment [20] is T7, Serine/threonine-protein kinase Nek9 (Homo sapiens) (UniProt Q8TD19).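 Note: reported value is the mean percent inhibition of NEK9.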
T7 sequence (whole entry): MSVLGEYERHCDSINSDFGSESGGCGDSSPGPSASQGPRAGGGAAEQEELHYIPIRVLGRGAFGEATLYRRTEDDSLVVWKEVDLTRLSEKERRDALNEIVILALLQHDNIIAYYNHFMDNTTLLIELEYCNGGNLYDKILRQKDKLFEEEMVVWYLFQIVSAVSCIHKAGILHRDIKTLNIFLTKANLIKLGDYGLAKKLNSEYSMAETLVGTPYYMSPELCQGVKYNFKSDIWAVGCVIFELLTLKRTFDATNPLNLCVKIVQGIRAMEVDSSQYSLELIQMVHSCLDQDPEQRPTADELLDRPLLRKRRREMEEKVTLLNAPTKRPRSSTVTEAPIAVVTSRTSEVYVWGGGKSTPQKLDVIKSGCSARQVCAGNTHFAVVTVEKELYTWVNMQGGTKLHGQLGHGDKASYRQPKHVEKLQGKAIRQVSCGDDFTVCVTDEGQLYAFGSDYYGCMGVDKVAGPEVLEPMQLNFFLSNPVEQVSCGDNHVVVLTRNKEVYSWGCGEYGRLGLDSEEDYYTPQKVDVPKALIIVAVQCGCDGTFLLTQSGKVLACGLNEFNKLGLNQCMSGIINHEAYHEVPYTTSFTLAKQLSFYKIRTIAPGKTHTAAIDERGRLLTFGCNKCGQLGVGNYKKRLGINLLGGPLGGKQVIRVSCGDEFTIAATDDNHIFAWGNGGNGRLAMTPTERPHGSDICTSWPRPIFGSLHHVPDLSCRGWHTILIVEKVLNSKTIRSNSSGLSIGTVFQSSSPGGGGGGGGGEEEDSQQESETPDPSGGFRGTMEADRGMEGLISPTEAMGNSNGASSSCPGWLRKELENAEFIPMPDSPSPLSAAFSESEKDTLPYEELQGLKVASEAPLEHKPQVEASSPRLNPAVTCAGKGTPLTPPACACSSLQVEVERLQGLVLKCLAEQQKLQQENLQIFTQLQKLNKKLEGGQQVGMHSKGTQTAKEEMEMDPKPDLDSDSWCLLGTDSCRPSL
Conditions: at 0.1 µM.

Serine/threonine-protein kinase Nek6 (Homo sapiens), sequence (Q9HC98 whole entry): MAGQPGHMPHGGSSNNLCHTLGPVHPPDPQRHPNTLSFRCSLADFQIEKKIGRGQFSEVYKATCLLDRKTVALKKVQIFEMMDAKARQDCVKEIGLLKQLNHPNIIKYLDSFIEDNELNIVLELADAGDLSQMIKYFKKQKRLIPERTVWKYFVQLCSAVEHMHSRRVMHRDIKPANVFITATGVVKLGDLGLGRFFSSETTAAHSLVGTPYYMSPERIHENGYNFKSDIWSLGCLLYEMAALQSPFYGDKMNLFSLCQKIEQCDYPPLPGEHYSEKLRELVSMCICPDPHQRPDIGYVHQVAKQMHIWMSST
Serine/threonine-protein kinase Nek7 (Homo sapiens), sequence (Q8TDX7 whole entry, looked up): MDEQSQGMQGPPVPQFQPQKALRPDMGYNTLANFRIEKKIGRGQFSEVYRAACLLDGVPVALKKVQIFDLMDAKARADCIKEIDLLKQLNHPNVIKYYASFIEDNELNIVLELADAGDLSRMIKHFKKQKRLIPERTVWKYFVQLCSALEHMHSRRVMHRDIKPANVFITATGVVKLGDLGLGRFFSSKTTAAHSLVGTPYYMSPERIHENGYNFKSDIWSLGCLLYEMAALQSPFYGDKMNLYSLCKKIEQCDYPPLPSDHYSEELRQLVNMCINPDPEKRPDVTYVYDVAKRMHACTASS
Casein kinase II subunit alpha (Homo sapiens), sequence (P68400 whole entry, looked up): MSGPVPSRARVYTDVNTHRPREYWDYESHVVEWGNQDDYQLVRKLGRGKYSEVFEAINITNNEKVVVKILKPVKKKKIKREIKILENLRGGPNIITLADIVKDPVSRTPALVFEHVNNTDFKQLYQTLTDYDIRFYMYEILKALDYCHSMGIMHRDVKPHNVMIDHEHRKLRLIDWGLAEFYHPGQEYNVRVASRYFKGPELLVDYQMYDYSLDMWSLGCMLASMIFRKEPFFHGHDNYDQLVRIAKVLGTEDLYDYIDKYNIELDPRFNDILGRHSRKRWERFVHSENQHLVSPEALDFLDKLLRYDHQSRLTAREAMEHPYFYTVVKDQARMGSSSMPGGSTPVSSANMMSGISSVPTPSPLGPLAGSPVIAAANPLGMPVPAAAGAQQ
Sphingosine kinase 1 (Homo sapiens), sequence (Q9NYA1 whole entry): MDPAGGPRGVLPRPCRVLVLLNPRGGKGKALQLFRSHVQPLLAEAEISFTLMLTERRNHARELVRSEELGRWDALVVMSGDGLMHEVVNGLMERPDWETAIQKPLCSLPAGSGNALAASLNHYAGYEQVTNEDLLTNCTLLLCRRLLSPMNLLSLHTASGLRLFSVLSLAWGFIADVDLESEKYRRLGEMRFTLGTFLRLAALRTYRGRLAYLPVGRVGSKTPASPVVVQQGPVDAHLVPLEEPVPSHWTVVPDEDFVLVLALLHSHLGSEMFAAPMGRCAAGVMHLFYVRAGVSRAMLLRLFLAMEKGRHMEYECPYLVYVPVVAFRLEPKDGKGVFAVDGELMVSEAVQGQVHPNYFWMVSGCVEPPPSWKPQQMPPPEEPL

Regarding `NS(=O)(=O)c1cccc(N/C=C2\C(=O)Nc3ccccc32)c1`, the inhibition was -0.2% in experiment [1]; 0.81% in experiment [2]; 0.83% in experiment [3]; 2.24% in [4]; 3.93% in experiment [5]; 4.81% in experiment [6]. In addition, the inhibition was 3.57% in experiment [7]; 6.37% in experiment [8]; 4.39% in experiment [9]; 6.35% in experiment [10]; 14.5% in [11]; 2.63% in [12]. The inhibition in experiment [13] was found to be 4.56%; in [14], 5.64%; in experiment [15], 4.55%; in [16], 1.86%; in experiment [17], 1.95%; in [18], 6.51%. Besides, the inhibition in [19] was 4.33%; in [20], 5.97%.
